PubChem BioAssay
For some assays here: Measured potencies and affinities stand elsewhere. Activity calls are given as the source filed them. Unless noted, no rule for the calls is given here.

Columns and labels:
[1] = antimalarial activity against Dd2 strain (AID 2302;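 active = growth inhibition above 50% at the single 2 µM test dose, taken to imply half-maximal potency below 2 µM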;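 also: 0% = DMSO untreated growth and 100% = chloroquine plus artemisinin killed control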); settings: P. falciparum Dd2 in RBCs, LDH growth readout, 72 h; at 2 µM; stronger effect = higher value
[2] = HepG2 cytotoxicity, primary screen, cytotoxicity control for P. falciparum antimalarial project, cell-based, ATP luminescence (AID 2303;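 active = inhibition above 50%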;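 also: 0% = DMSO wells and 100% = digitonin-killed cells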); settings: HepG2 viability, 24-48 h, at 10 µM, stronger effect = higher value
[3] = biological target: L-lactate dehydrogenase (Plasmodium falciparum (isolate CDC / Honduras)) (UniProt Q27743); assay: PfLDH activity inhibition – cell lysate, 3D7 strain, counter-screen for P. falciparum growth inhibition project (AID 2304);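 also: 0% = vehicle and 100% = reference inhibitor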; settings: P. falciparum 3D7 crude extract, LDH APAD/NBT absorbance; at 2 µM; stronger effect = higher value
[4] = inhibition of 3D7 malaria parasite growth – strain 3D7 (AID 2306);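 also: 0% = DMSO wells and 100% = chloroquine plus artemisinin control wells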; settings: P. falciparum 3D7 erythrocytic growth, LDH absorbance, 72 h; at 2 µM; stronger effect = higher value
[5] = biological target: Calcium-dependent protein kinase 1 (Plasmodium falciparum (isolate 3D7)) (UniProt P62344); assay: PfCDPK1 kinase inhibitors, biochemical, TCAMS library (AID 1159585; cut-off not given, nearly all actives have IC50 up to about 0.98 µM;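 also: inhibitors leave more ATP so luminescence rises with inhibition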); settings: recombinant PfCDPK1, Kinase-Glo ATP depletion luminescence
[6] = biological target: Plasmodium falciparum protein kinase 6 (PK6, PF3D7_1337100) (UniProt Q8IDW1); assay: PfPK6 kinase inhibitors, biochemical, TCAMS library (AID 1159586); settings: recombinant PfPK6, Kinase-Glo ATP depletion luminescence
[7] = biological target: Protein kinase 7 (PK7), Plasmodium falciparum 3D7 (PF3D7_0213400) (UniProt Q7YTF7); assay: inhibition of Plasmodium PK7 catalytic activity – biochemical, TCAMS antimalarial set, Kinase-Glo luminescence (AID 1159587); settings: recombinant PfPK7, Kinase-Glo ATP depletion luminescence
[8] = biological target: Calcium-dependent protein kinase 4 (Plasmodium falciparum (isolate 3D7)) (UniProt Q8IBS5); assay: PfCDPK4 kinase inhibitors, biochemical, TCAMS library (AID 1159588; cut-off not given, nearly all actives have IC50 up to about 0.91 µM); settings: recombinant PfCDPK4, Kinase-Glo ATP depletion luminescence
Calcium-dependent protein kinase 4 (Plasmodium falciparum (isolate 3D7)), sequence (Q8IBS5 whole entry, looked up): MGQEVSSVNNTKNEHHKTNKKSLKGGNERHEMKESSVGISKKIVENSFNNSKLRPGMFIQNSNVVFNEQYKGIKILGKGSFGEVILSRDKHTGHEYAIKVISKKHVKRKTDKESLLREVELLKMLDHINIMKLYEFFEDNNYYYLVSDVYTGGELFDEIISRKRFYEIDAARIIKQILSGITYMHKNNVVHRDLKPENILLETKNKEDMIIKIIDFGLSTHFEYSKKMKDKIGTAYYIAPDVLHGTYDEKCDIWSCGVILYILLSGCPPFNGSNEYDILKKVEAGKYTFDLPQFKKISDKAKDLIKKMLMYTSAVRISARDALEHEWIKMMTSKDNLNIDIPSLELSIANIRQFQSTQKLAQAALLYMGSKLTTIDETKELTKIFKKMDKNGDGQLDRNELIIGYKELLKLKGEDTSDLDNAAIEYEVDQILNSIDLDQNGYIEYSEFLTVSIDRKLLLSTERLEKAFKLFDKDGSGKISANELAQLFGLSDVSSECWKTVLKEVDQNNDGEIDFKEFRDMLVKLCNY

L-lactate dehydrogenase (Plasmodium falciparum (isolate CDC / Honduras)), sequence (Q27743 whole entry, looked up): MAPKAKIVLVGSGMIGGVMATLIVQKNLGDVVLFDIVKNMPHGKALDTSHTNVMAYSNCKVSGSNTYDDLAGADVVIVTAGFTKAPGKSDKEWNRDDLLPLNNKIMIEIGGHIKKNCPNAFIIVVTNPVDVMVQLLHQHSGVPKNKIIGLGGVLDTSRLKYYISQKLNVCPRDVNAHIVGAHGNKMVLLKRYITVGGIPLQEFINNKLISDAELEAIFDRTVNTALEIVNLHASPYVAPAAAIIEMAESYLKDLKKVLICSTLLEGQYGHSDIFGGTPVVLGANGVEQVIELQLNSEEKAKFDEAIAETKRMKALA
Protein kinase 7 (PK7), Plasmodium falciparum 3D7 (PF3D7_0213400), sequence (Q7YTF7 1-343): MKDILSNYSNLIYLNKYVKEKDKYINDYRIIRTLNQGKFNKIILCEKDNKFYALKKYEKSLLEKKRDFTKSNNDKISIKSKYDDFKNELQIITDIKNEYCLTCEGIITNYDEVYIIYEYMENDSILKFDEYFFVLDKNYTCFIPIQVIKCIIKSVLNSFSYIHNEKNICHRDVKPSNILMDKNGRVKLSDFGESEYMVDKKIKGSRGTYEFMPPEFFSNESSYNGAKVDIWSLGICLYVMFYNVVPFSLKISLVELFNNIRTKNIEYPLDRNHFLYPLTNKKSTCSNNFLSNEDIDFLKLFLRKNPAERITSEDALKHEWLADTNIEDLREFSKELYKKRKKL
Plasmodium falciparum protein kinase 6 (PK6, PF3D7_1337100), sequence (Q8IDW1 1-305): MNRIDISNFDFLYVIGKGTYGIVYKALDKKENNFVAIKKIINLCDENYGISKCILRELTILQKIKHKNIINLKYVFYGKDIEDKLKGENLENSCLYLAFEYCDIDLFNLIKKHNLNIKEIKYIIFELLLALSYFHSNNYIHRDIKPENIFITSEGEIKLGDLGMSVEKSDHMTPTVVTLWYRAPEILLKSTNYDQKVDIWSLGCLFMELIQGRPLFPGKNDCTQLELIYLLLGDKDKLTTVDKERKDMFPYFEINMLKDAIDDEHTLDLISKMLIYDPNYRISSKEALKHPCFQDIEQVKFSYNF
Calcium-dependent protein kinase 1 (Plasmodium falciparum (isolate 3D7)), sequence (P62344 whole entry, looked up): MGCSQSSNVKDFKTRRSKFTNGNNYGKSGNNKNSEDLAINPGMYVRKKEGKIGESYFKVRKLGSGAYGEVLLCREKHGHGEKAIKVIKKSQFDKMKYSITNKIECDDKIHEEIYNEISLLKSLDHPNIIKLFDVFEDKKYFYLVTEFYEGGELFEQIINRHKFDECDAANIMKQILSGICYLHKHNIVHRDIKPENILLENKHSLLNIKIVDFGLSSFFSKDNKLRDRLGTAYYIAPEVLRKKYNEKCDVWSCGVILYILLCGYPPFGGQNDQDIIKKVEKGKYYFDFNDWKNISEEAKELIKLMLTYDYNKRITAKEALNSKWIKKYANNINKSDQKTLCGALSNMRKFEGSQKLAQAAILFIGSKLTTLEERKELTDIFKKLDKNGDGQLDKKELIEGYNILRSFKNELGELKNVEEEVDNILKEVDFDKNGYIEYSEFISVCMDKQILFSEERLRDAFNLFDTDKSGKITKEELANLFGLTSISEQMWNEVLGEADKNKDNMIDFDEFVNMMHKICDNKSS

CC(=O)Nc1nc(N)c2c(ccc3c2ccn3CC(C)C)n1
inactive: inhibition [3] -3% | outcome [5] | outcome [6] | outcome [7] | outcome [8]
active: growth inhibition [1] 78% | inhibition [2] 66% | growth inhibition [4] 94%

COc1ccc(NC(=O)NC2CCN(c3ccnc4cc(Cl)ccc34)C2)cc1 (stereo not given)
inactive: inhibition [2] 10% | inhibition [3] -2% | outcome [5] | outcome [6] | outcome [7] | outcome [8]
active: growth inhibition [1] 69% | growth inhibition [4] 101%

CC(Cc1ccc(C(=O)Nc2ccc(CC(C)NCCc3cccc(Cl)c3)cc2)cc1)NCCc1ccc(C(F)(F)F)cc1 (stereo not given)
inactive: inhibition [3] -4% | outcome [5] | outcome [6] | outcome [7] | outcome [8]
active: growth inhibition [1] 88% | inhibition [2] 98% | growth inhibition [4] 101%

COc1ccc2nc3cc(Cl)ccc3c(NCCO)c2c1
active: growth inhibition [1] 93% | growth inhibition [4] 101%
inactive: inhibition [2] 12% | inhibition [3] 9% | outcome [5] | outcome [6] | outcome [7] | outcome [8]

CCCCC(CC)C(=O)C(NC(=O)[C@H](CSC(c1ccccc1)(c1ccccc1)c1ccccc1)NC(=O)OC(C)(C)C)C(=O)OC (stereo not given in full)
inactive: growth inhibition [1] 31% | inhibition [2] 8% | inhibition [3] 0% | outcome [5] | outcome [6] | outcome [7] | outcome [8]
active: growth inhibition [4] 88%

COc1ccc(CNCc2ccccc2)cc1-c1cccc(S(=O)(=O)NCCN2CCCC2)c1
active: growth inhibition [4] 98%
inactive: growth inhibition [1] 36% | inhibition [2] 37% | inhibition [3] -8% | outcome [5] | outcome [6] | outcome [7] | outcome [8]

Cc1cc(C)c(O)c(-c2cc(C(=O)Nc3ccc(S(=O)(=O)N4CC(C)OC(C)C4)cc3)[nH]n2)c1 (stereo not given)
inactive: growth inhibition [1] 16% | inhibition [2] 31% | inhibition [3] -1% | outcome [5] | outcome [6] | outcome [7] | outcome [8]
active: growth inhibition [4] 95%

Cc1cc2nc(-c3ccc(/C=C/C(=O)NCCCc4ccccc4)cc3)[nH]c2cc1C
active: growth inhibition [4] 96%
inactive: growth inhibition [1] 13% | inhibition [2] 15% | inhibition [3] -4% | outcome [5] | outcome [6] | outcome [7] | outcome [8]

COc1ccc2ccccc2c1CNCC1CCN(CC2CCCCC2)CC1
active: growth inhibition [4] 98%
inactive: growth inhibition [1] 27% | inhibition [2] 23% | inhibition [3] -3% | outcome [5] | outcome [6] | outcome [7] | outcome [8]

O=C(Nc1ccc(C(F)(F)F)cc1)c1ccc(S(=O)(=O)NC2CCN(CC3CCCCC3)C2)cc1 (stereo not given)
inactive: growth inhibition [1] 16% | inhibition [2] 33% | inhibition [3] 5% | outcome [5] | outcome [6] | outcome [7] | outcome [8]
active: growth inhibition [4] 99%

C=CCc1cc(Cc2cnc(N)nc2N)cc(CCC)c1O
inactive: growth inhibition [1] 2% | inhibition [3] -1% | outcome [5] | outcome [6] | outcome [7] | outcome [8]
active: inhibition [2] 54% | growth inhibition [4] 90%

COc1c(CNCCCCCCNCc2cc(Cl)c3ccccc3c2OC)cc(Cl)c2ccccc12
active: inhibition [2] 100% | growth inhibition [4] 96%
inactive: growth inhibition [1] 45% | inhibition [3] -4% | outcome [5] | outcome [6] | outcome [7] | outcome [8]

COc1cc2c(cc1OCCN1CCC(N3CCCC3)CC1)N(C(=O)/C=C/c1ccccc1Cl)CC2
inactive: inhibition [2] 38% | inhibition [3] -7% | outcome [5] | outcome [6] | outcome [7] | outcome [8]
active: growth inhibition [1] 68% | growth inhibition [4] 100%

NC1=NC2(CCCCC2)N(OCC2CCCCC2)C(N)=N1
inactive: growth inhibition [1] 49% | inhibition [3] 0% | outcome [5] | outcome [6] | outcome [7] | outcome [8]
active: inhibition [2] 70% | growth inhibition [4] 96%

c1ccc2c(NCCCCCCCCNc3ccnc4ccccc34)ccnc2c1
active: inhibition [2] 57% | growth inhibition [4] 101%
inactive: growth inhibition [1] 35% | inhibition [3] -1% | outcome [5] | outcome [6] | outcome [7] | outcome [8]

CN(c1ccc2c(c1)nc(NC(=O)C1(c3cc(F)ccc3F)CC1)n2C)c1ccnc(Nc2cccc(CS(C)(=O)=O)c2)n1
active: growth inhibition [4] 89%
inactive: growth inhibition [1] 46% | inhibition [2] 42% | inhibition [3] 6% | outcome [5] | outcome [6] | outcome [7] | outcome [8]

COc1ccc(CCNc2nc(SCc3ccccc3Cl)nc3ccccc23)cc1OC
inactive: growth inhibition [1] 2% | inhibition [2] 27% | inhibition [3] 0% | outcome [5] | outcome [6] | outcome [7] | outcome [8]
active: growth inhibition [4] 94%

COC1(C)Oc2ccc3cccc([N+](=O)[O-])c3c2C1=O (stereo not given)
active: growth inhibition [4] 98%
inactive: growth inhibition [1] -4% | inhibition [2] 3% | inhibition [3] -2% | outcome [5] | outcome [6] | outcome [7] | outcome [8]

COc1ccc2nccc([C@@H](O)CN3CCC(NCCNc4cccc(F)c4)CC3)c2c1
active: growth inhibition [1] 73% | growth inhibition [4] 98%
inactive: inhibition [2] 11% | inhibition [3] 0% | outcome [5] | outcome [6] | outcome [7] | outcome [8]

Cc1ccc(-n2ncc(C(=O)Nc3cc(Cl)cc(Cl)c3)c2C2CCNCC2)cc1C
inactive: inhibition [3] -7% | outcome [5] | outcome [6] | outcome [7] | outcome [8]
active: growth inhibition [1] 77% | inhibition [2] 65% | growth inhibition [4] 100%

CCc1cccc2c(C#N)cn(CC(=O)Nc3ccc(OC)cc3)c12
inactive: inhibition [2] -13% | inhibition [3] -3% | outcome [5] | outcome [6] | outcome [7] | outcome [8]
active: growth inhibition [1] 76% | growth inhibition [4] 97%

Cc1nnsc1C(=O)Nc1cccc(-c2ccc(-c3nc4ccc(F)cc4[nH]3)cc2)c1
active: growth inhibition [1] 89% | inhibition [2] 51% | growth inhibition [4] 100%
inactive: inhibition [3] 4% | outcome [5] | outcome [6] | outcome [7] | outcome [8]

NC(N)=Nc1ccc(CCc2ccc(N=C(N)N)cc2)cc1
inactive: inhibition [3] -1% | outcome [5] | outcome [6] | outcome [7] | outcome [8]
active: growth inhibition [1] 95% | inhibition [2] 57% | growth inhibition [4] 96%

COc1c(C2CCN(CCCCNC(=O)c3ccc(-c4ccc(C(=O)C(F)(F)F)cc4)cc3)CC2)ccc2c1CCCC2
inactive: growth inhibition [1] 33% | inhibition [3] -4% | outcome [5] | outcome [6] | outcome [7] | outcome [8]
active: inhibition [2] 99% | growth inhibition [4] 81%

CC1(C)N=C(N)N=C(N)N1OCc1ccc2ccccc2c1
inactive: inhibition [3] -9% | outcome [5] | outcome [6] | outcome [7] | outcome [8]
active: growth inhibition [1] 97% | inhibition [2] 65% | growth inhibition [4] 94%

COc1c(I)cc(Cc2cnc(N)nc2N)cc1I
active: growth inhibition [4] 91%
inactive: growth inhibition [1] 0% | inhibition [2] 5% | inhibition [3] -8% | outcome [5] | outcome [6] | outcome [7] | outcome [8]

CCCN(CCCN(CCCN(CCC)C(C)C)c1cc(C)nc(Nc2ccc(Cl)cc2)n1)C(C)C
inactive: inhibition [2] 39% | inhibition [3] 0% | outcome [5] | outcome [6] | outcome [7] | outcome [8]
active: growth inhibition [1] 99% | growth inhibition [4] 102%

Cc1csc(-c2nonc2NC(=O)COc2ccccc2C(C)C)n1
active: growth inhibition [1] 85% | growth inhibition [4] 90%
inactive: inhibition [2] 14% | inhibition [3] -1% | outcome [5] | outcome [6] | outcome [7] | outcome [8]

COc1ccccc1C1CCN(C2CCC(NC(=O)/C=C/c3cc(C(F)(F)F)ccc3F)CC2)CC1 (stereo not given)
active: growth inhibition [4] 97%
inactive: growth inhibition [1] 32% | inhibition [2] 39% | inhibition [3] -3% | outcome [5] | outcome [6] | outcome [7] | outcome [8]

O=C(c1ccc(OCCn2ccnc2)cc1)N1CCC(c2ccc(Br)cc2)C1 (stereo not given)
inactive: inhibition [2] 49% | inhibition [3] -3% | outcome [5] | outcome [6] | outcome [7] | outcome [8]
active: growth inhibition [1] 99% | growth inhibition [4] 100%

O=C(NCCCCCN1CCC(c2c[nH]c3ccccc23)CC1)c1ccc(Cl)c(Cl)c1
active: growth inhibition [4] 85%
inactive: growth inhibition [1] 10% | inhibition [2] 48% | inhibition [3] -2% | outcome [5] | outcome [6] | outcome [7] | outcome [8]

Cc1cccc2[nH]c(-c3ccc(-c4ccc(CNCC5CCCO5)cc4)cc3)nc12 (stereo not given)
active: growth inhibition [1] 81% | growth inhibition [4] 101%
inactive: inhibition [2] 36% | inhibition [3] -4% | outcome [5] | outcome [6] | outcome [7] | outcome [8]

Oc1ccc(CCNCCCCCCNCCc2ccc(Br)cc2)cc1O
inactive: growth inhibition [1] 5% | inhibition [2] 2% | inhibition [3] -2% | outcome [5] | outcome [6] | outcome [7] | outcome [8]
active: growth inhibition [4] 99%

COc1cc(C(=O)NC2CCc3ccccc32)cc(Cl)c1OC (stereo not given)
inactive: inhibition [2] 12% | inhibition [3] -4% | outcome [5] | outcome [6] | outcome [7] | outcome [8]
active: growth inhibition [1] 60% | growth inhibition [4] 85%

O=C(Nc1ccc(C(F)(F)F)cc1)NC1CCN(c2ccnc3cc(Cl)ccc23)C1 (stereo not given)
active: growth inhibition [1] 99% | growth inhibition [4] 102%
inactive: inhibition [2] 20% | inhibition [3] -2% | outcome [5] | outcome [6] | outcome [7] | outcome [8]

COc1cccc(NC(=O)NC2CCN(c3ccnc(Nc4cc(OC)c(OC)c(OC)c4)n3)C2)c1 (stereo not given)
active: growth inhibition [1] 57% | growth inhibition [4] 95%
inactive: inhibition [2] 8% | inhibition [3] -2% | outcome [5] | outcome [6] | outcome [7] | outcome [8]

Cn1c2ccccc2c2c3ccccc3c(CNC(CO)(CO)CO)cc21
active: growth inhibition [1] 78% | inhibition [2] 67% | growth inhibition [4] 96%
inactive: inhibition [3] -1% | outcome [5] | outcome [6] | outcome [7] | outcome [8]

O=C(Nc1ccc(N2CCCN(Cc3cccc(F)c3)CC2)cc1)c1ccccc1
active: growth inhibition [1] 95% | growth inhibition [4] 95%
inactive: inhibition [2] 25% | inhibition [3] -4% | outcome [5] | outcome [6] | outcome [7] | outcome [8]

O=C(Cn1c(SCc2cccc(F)c2F)cc(=O)c2ccccc21)N(CCCn1ccnc1)Cc1ccc(-c2ccc(C(F)(F)F)cc2)cc1
active: growth inhibition [1] 99% | growth inhibition [4] 99%
inactive: inhibition [2] 21% | inhibition [3] -5% | outcome [5] | outcome [6] | outcome [7] | outcome [8]

COc1cc(C(=O)Nc2ccc(-c3nc4ccccc4[nH]3)cc2)cc(OC)c1OC
active: growth inhibition [4] 99%
inactive: growth inhibition [1] 33% | inhibition [2] 13% | inhibition [3] -8% | outcome [5] | outcome [6] | outcome [7] | outcome [8]
